Counter-ions that a name gives are not always drawn.
Assays:
Conditions in all cases: 20 µM; incubation time: 27 h, anaerobic, 37 °C;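 for the amine columns active = adjusted P below 0.05 in both replicates with a change the same way and a mean fold change under 0.8 or over 1.25; inactive = the rest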
[1] = system: Clostridium sporogenes DSM 1664; test: growth (OD595) fold change vs plate DMSO controls (fold change (ratio)); higher = more growth
Outline: (§1)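 The reported measure is growth: the fold change against the median of DMSO controls on the plate. Absorbance at 595 nm from anaerobic 96-well mGAM cultures grown for 27 h at 37 °C was blank-subtracted, corrected for background with 20 µM compound solutions in water, and converted to OD with a calibration factor of 5. Fold changes above 1.5 appear as NA, and values are the mean of 2 biological replicates.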

Escherichia coli IAI1 [2] = test: as above
Outline: as §1

[3] = system: Klebsiella aerogenes DSM 30053; test: as above
Outline: as §1

[4] = system: Ruminococcus gnavus DSM 108212; test: as above
Outline: as §1

[5] = system: Klebsiella aerogenes DSM 30053; test: fold change of Histamine concentration vs plate DMSO controls (fold change (ratio)); higher = more amine produced, active = hit call of the paper (significant change in both replicates, either direction)
Outline: (§2)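 Using LC–triple-quadrupole MS with dynamic MRM, amines were quantified against external calibration curves and corrected for drift within each batch. Samples were whole anaerobic mGAM cultures of four gut strains, grown 27 h at 37 °C from OD 0.1 before 1:1 dilution, extracted with cold acetonitrile/methanol containing 0.1% formic acid and centrifuged. Compounds were present at 20 µM final (sweeteners at 50 µM final). The numbers are fold changes versus plate DMSO controls, each the mean of 2 biological replicates.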

[6] = system: Clostridium sporogenes DSM 1664; test: fold change of Tryptamine concentration vs plate DMSO controls (fold change (ratio)); higher = more amine produced, active = hit call of the paper (significant change in both replicates, either direction)
Outline: as §2

[7] = system: Ruminococcus gnavus DSM 108212; test: as above
Outline: as §2

Escherichia coli IAI1 [8] = test: fold change of Putrescine concentration vs plate DMSO controls (fold change (ratio)); higher = more amine produced, active = hit call of the paper (significant change in both replicates, either direction)
Outline: as §2

[9] = system: Klebsiella aerogenes DSM 30053; test: as above
Outline: as §2

Escherichia coli IAI1 [10] = test: fold change of Cadaverine concentration vs plate DMSO controls (fold change (ratio)); higher = more amine produced, active = hit call of the paper (significant change in both replicates, either direction)
Outline: as §2

[11] = system: Klebsiella aerogenes DSM 30053; test: as above
Outline: as §2

[12] = system: Ruminococcus gnavus DSM 108212; test: fold change of 2-Phenylethylamine concentration vs plate DMSO controls (fold change (ratio)); higher = more amine produced, active = hit call of the paper (significant change in both replicates, either direction)
Outline: as §2

SMILES | growth [1] | growth (Escherichia coli IAI1 [2]) | growth [3] | growth [4] | fold change of Histamine concentration [5] | fold change of Tryptamine concentration [6] | fold change of Tryptamine concentration [7] | fold change of Putrescine concentration (Escherichia coli IAI1 [8]) | fold change of Putrescine concentration [9] | fold change of Cadaverine concentration (Escherichia coli IAI1 [10]) | fold change of Cadaverine concentration [11] | fold change of 2-Phenylethylamine concentration [12]
C[N+]12CCC(CC1)C(OC(=O)C(O)(c1ccccc1)c1ccccc1)C2 (configuration not stated) [Clidinium bromide] | 1.02 | 1.04 | 1.07 | 1 | 0.975 (inactive) | 0.952 (inactive) | 1.03 (inactive) | 0.957 (inactive) | 0.981 (inactive) | 1 (inactive) | 1 (inactive) | 1.02 (inactive)
CCOCN(C(=O)CCl)c1c(C)cccc1CC | 0.867 | 1.01 | 0.997 | 1.08 | 1.01 (inactive) | 1.06 (inactive) | 1.01 (inactive) | 0.901 (inactive) | 0.941 (inactive) | 0.88 (inactive) | 1 (inactive) | 1.02 (inactive)
CNC(=O)ON=C(C)SC | 1.01 | 0.969 | 1 | 0.984 | 1.04 (inactive) | 1.06 (inactive) | 1.06 (inactive) | 1 (inactive) | 0.967 (inactive) | 0.892 (inactive) | 1 (inactive) | 1.09 (inactive)
Cc1cc(C(C#N)c2ccc(Cl)cc2)c(Cl)cc1NC(=O)c1cc(I)cc(I)c1O (configuration not stated) [Closantel] | 0.0125 | 1.08 | 1.03 | 0.185 | 0.981 (inactive) | 0.0178 (active) | 0.121 (active) | 1.19 (inactive) | 0.984 (inactive) | 1.32 (active) | 1.05 (inactive) | 0.13 (active)
CCCN(CCC)N=O [NDPA (N-nitrosodipropylamine)] | 0.977 | 0.974 | 0.99 | 0.958 | 1.01 (inactive) | 1.03 (inactive) | 1.06 (inactive) | 0.969 (inactive) | 0.982 (inactive) | 0.874 (inactive) | 1.01 (inactive) | 1.07 (inactive)
NC(=O)CN1CCCC1=O [Piracetam] | 1.08 | 0.995 | 0.984 | 1.11 | 1.04 (inactive) | 1.01 (inactive) | 1.02 (inactive) | 1.04 (inactive) | 1.01 (inactive) | 0.997 (inactive) | 0.985 (inactive) | 1.01 (inactive)
CCCCCC[C@H]1C(=O)O[C@H](C)[C@H](NC(=O)c2cccc(NC=O)c2O)C(=O)O[C@@H](C)[C@@H]1OC(=O)CC(C)C [Antimycin A] | 1.09 | 1.03 | 1.02 | 1.15 | 0.994 (inactive) | 0.974 (inactive) | 1.04 (inactive) | 0.99 (inactive) | 0.98 (inactive) | 1.03 (inactive) | 1.01 (inactive) | 0.975 (inactive)
CCN(CC)N=O [NDEA (N-nitrosodiethylamine)] | 1.13 | 1.04 | 1.09 | 1.04 | 0.928 (inactive) | 1 (inactive) | 1.01 (inactive) | 1.01 (inactive) | 0.999 (inactive) | 1.03 (inactive) | 1.01 (inactive) | 1.01 (inactive)
C=CC[C@]1(O)CC[C@H]2[C@@H]3CCC4=CC(=O)CCC4=C3C=C[C@@]21C [Altrenogest] | 0.998 | 0.987 | 1.05 | 0.827 | 0.926 (inactive) | 1.02 (inactive) | 1 (inactive) | 1.09 (inactive) | 1.01 (inactive) | 1.42 (inactive) | 1.01 (inactive) | 0.978 (inactive)
c1ccc2c(c1)ccc1c3ccccc3sc21 [Benzo[b]naphtho[2,1-d]thiophene] | 0.989 | 0.988 | 1.11 | 1.07 | 1.02 (inactive) | 0.962 (inactive) | 1.01 (inactive) | 1.01 (inactive) | 1.03 (inactive) | 0.992 (inactive) | 1.01 (inactive) | 0.99 (inactive)
CCOC(=O)OC1=C(c2cc(C)ccc2C)C(=O)N[C@]12CC[C@@H](OC)CC2 | 0.93 | 1.02 | 0.993 | 0.921 | 1.01 (inactive) | 0.974 (inactive) | 1.02 (inactive) | 1 (inactive) | 1 (inactive) | 0.963 (inactive) | 1 (inactive) | 1.04 (inactive)
Oc1ccc(Cc2ccc(O)cc2)cc1 [Bisphenol F] | 0.945 | 1.12 | 0.989 | 1.03 | 1.06 (inactive) | 1.11 (inactive) | 1.15 (inactive) | 1.04 (inactive) | 0.986 (inactive) | 1.03 (inactive) | 1.09 (inactive) | 1.48 (inactive)
C[C@]12CC[C@H]3[C@@H](CCC4=CC(=O)CC[C@@H]43)[C@@H]1CC[C@@H]2O [Nandrolone] | 1.11 | 1.06 | 1.02 | 1.01 | 0.993 (inactive) | 1.01 (inactive) | 1.02 (inactive) | 1.04 (inactive) | 1 (inactive) | 1 (inactive) | 0.999 (inactive) | 1.03 (inactive)
C[N+]1(C)CCOC(O)(c2ccc(-c3ccc(C4(O)C[N+](C)(C)CCO4)cc3)cc2)C1 (configuration not stated) [Hemicholinium bromide] | 1.04 | 0.992 | 1.2 | 1.27 | 0.912 (inactive) | 1.18 (inactive) | 1.06 (inactive) | 1.01 (inactive) | 0.995 (inactive) | 0.928 (inactive) | 1.02 (inactive) | 1.07 (inactive)
CC(=NC#N)N(C)Cc1ccc(Cl)nc1 | 0.969 | 0.971 | 0.989 | 1.13 | 1.02 (inactive) | 0.985 (inactive) | 1.02 (inactive) | 1.02 (inactive) | 0.979 (inactive) | 1.01 (inactive) | 0.992 (inactive) | 1.05 (inactive)
CNC(=O)Oc1ccc2c(c1)[C@]1(C)CCN(C)[C@@H]1N2C [Eserine hemisulfate salt] | 1.02 | 1.06 | 0.988 | 1.05 | 1.04 (inactive) | 1.02 (inactive) | 1.03 (inactive) | 1.06 (inactive) | 0.996 (inactive) | 0.999 (inactive) | 0.975 (inactive) | 1.05 (inactive)
C#C[C@]1(O)CC[C@H]2[C@@H]3CCC4=CC(=O)CCC4=C3C=C[C@@]21CC [Gestrinone] | 1.02 | 0.985 | 0.996 | 1.04 | 0.947 (inactive) | 1.03 (inactive) | 1.16 (inactive) | 0.88 (inactive) | 0.96 (inactive) | 0.913 (inactive) | 1.03 (inactive) | 1.18 (inactive)
COc1ccc(C(=O)N2CCCC2=O)cc1 [Aniracetam] | 0.932 | 0.978 | 1.04 | 0.771 | 0.853 (inactive) | 1.09 (inactive) | 1.03 (inactive) | 0.929 (inactive) | 0.976 (inactive) | 1.02 (inactive) | 1.01 (inactive) | 1.03 (inactive)
CCC1(C)CC(=O)NC(=O)C1 [Bemegride] | 1.08 | 1.06 | 1.04 | 0.973 | 0.98 (inactive) | 1.04 (inactive) | 1.03 (inactive) | 0.985 (inactive) | 0.981 (inactive) | 0.986 (inactive) | 0.991 (inactive) | 1.03 (inactive)
NC(=O)C[S+]([O-])C(c1ccccc1)c1ccccc1 (configuration not stated) [Modafinil] | 0.82 | 0.705 | 0.712 | 0.795 | 0.949 (inactive) | 1.1 (inactive) | 1.03 (inactive) | 1.01 (inactive) | 0.987 (inactive) | 0.99 (inactive) | 1 (inactive) | 1.06 (inactive)
O=C1C=C(N(Cc2ccc(Cl)nc2)CC(F)F)CO1 | 0.968 | 1.01 | 0.997 | 0.923 | 1.02 (inactive) | 1.15 (inactive) | 1.1 (inactive) | 0.94 (inactive) | 1 (inactive) | 0.933 (inactive) | 1.01 (inactive) | 1.15 (inactive)
CC[C@@H](C(=O)[C@@H](C)[C@@H](O)[C@H](C)[C@@H]1O[C@@H]([C@@H](CC)C(=O)O)CC[C@@H]1C)[C@H]1O[C@]2(C=C[C@@H](O)[C@]3(CC[C@@](C)([C@H]4CC[C@](O)(CC)[C@H](C)O4)O3)O2)[C@H](C)C[C@@H]1C [Salinomycin sodium] | 0.000863 | 1.01 | 0.976 | 0.156 | 1.02 (inactive) | 0.0211 (active) | 0.152 (active) | 0.929 (inactive) | 0.993 (inactive) | 1.01 (inactive) | 0.996 (inactive) | 0.177 (active)
CCNC1(c2cccs2)CCCCC1=O (configuration not stated) [Tiletamine hydrochloride] | 1.04 | 1 | 0.995 | 1.15 | 1.03 (inactive) | 1.04 (inactive) | 1.02 (inactive) | 0.955 (inactive) | 1.01 (inactive) | 0.995 (inactive) | 1.01 (inactive) | 1 (inactive)
CC1(C)[C@H](/C=C(\Cl)C(F)(F)F)[C@@H]1C(=O)OC(C#N)c1cccc(Oc2ccccc2)c1 (some centres not stated) | 0.953 | 0.991 | 0.981 | 0.999 | 0.987 (inactive) | 0.918 (inactive) | 1.03 (inactive) | 0.976 (inactive) | 0.987 (inactive) | 1.02 (inactive) | 0.995 (inactive) | 1.08 (inactive)
O=NN(CCO)CCO [DMNA (N-nitrosodiethanolamine)] | 0.95 | 1.15 | 1 | 1.09 | 0.975 (inactive) | 0.994 (inactive) | 1.05 (inactive) | 1.03 (inactive) | 0.957 (inactive) | 0.978 (inactive) | 1.03 (inactive) | 1.08 (inactive)
CN[C@@H]1[C@@H](O)[C@@H](O[C@@H]2[C@@H](O)[C@H](O[C@H]3O[C@H](CN)CC[C@H]3N)[C@@H](N)C[C@H]2N)OC[C@]1(C)O.CN[C@@H]1[C@@H](O)[C@@H](O[C@@H]2[C@@H](O)[C@H](O[C@H]3O[C@H]([C@@H](C)N)CC[C@H]3N)[C@@H](N)C[C@H]2N)OC[C@]1(C)O.CN[C@@H]1[C@@H](O)[C@@H](O[C@@H]2[C@@H](O)[C@H](O[C@H]3O[C@H]([C@@H](C)NC)CC[C@H]3N)[C@@H](N)C[C@H]2N)OC[C@]1(C)O [Gentamicine sulfate] | 1.12 | 1.03 | 0.994 | 1.16 | 0.948 (inactive) | 0.703 (inactive) | 1.08 (inactive) | 1.02 (inactive) | 1.02 (inactive) | 1.02 (inactive) | 1.05 (inactive) | 1.16 (inactive)

From the supplement of paper PMC12494721
